# In the library only some 3.5% were active in any assay of this set; here they are far more common.
# MITF inh = inhibitors of human MITF. O75030. AlphaScreen MITF homodimerization, bead proximity signal. inhibition, % at 2.6 µM. 0.91% of 650,000 active; in the data active means inhibition above about 50%;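 further: 0% = vehicle wells with protein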
# Target sequence (O75030 whole entry, looked up): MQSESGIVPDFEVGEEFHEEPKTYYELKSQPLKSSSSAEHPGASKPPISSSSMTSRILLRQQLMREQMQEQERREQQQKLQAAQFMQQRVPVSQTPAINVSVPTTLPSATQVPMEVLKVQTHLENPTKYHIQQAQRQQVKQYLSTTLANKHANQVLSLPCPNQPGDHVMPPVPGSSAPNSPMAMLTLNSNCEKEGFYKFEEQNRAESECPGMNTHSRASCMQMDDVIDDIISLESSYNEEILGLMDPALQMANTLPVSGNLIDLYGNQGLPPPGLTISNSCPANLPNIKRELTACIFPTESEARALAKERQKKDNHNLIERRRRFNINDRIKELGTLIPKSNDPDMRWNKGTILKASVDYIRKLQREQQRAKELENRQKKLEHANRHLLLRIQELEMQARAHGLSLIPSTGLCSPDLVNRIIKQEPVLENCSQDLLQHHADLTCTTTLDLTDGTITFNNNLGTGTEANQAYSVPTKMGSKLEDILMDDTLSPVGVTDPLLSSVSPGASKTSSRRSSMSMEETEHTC
# FBW7 activator = activators of human E3 ligase FBW7 | Q969H0 | AlphaScreen FBW7–phospho-cyclin E peptide binding, activator screen | AID 1259310 | 0.13% of 650,000 active | normalized activity (activation), % at 26.1 µM; in the data active means normalized activity above about 1.9%;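 further: purified mutant Fbw7 with reduced substrate affinity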
# TEAD-YAP block = TEAD-YAP interaction inhibition | HEK-TIYL cells, TEAD-Gal4/YAP UAS-luciferase luminescence | inhibition, % at 9.12 µM | 1.4% of 640,000 active | AID 1259422; in the data active means inhibition above about 32%;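 further: 0% = median of test compound wells and 100% = reference inhibitor wells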
# GPR151 activ = activators of human GPR151; activation, % at 11.2 µM; PathHunter beta-arrestin GPR151 cells, luminescence; AID 1508602; 1% of 650,000 active; Q8TDV0; in the data active means activation above about 4.9%;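 further: 0% = median of compound wells and 100% = cells with positive control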
# GPR151 confirm = human GPR151 activation, confirmation screen; GPR151 PathHunter beta-arrestin cells, luminescence, 90 min; % of EA-reagent control over plate median; AID 1508609; activation, % at 11.2 µM; 6,700 tested, under 10 active; shares compounds with GPR151 activ;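 active means mean percent activation across replicates above the confirmation screen cutoff of 4.91%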
# GPR119 counter = counter-screen for GPR151 activators: effect on human GPR119 | shares compounds with GPR151 activ | GPR119 PathHunter beta-arrestin cells, luminescence, 90 min; 0 = compound-well median, 100 = enzyme-acceptor control | activation, % at 11.2 µM | 0.3% of 6,700 active | AID 1508611;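 active means mean percent activation in the counterscreen above 29.09%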;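 further: counterscreen on off-target GPR119 to flag nonselective hits from the GPR151 activator screen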
# * marks the source's active call; other numbers are inactive results; . = no result shown.
SMILES,MITF inh,FBW7 activator,TEAD-YAP block,GPR151 activ,GPR151 confirm,GPR119 counter
Cc1cc2nccc(NC(=O)c3c(F)cccc3F)n2n1,-2.1,-0.1,10.4,0.2,.,.
CCN(CC)c1nc(NCCCN2CCCC2=O)nc(NCc2nc3ccccc3[nH]2)n1,-0.1,0.0,-1.2,6.9*,-1.0,1.1
Cn1ccnc1CNC(=O)CC1C(=O)NCCN1Cc1ccc(F)c(F)c1 (stereo not drawn),0.1,-0.2,2.5,-0.9,.,.
Cc1c(Cl)cccc1NC(=O)C(=O)NC(C)c1ccccc1 (stereo not drawn),1.1,0.0,2.6,0.9,.,.
N#CCSc1nc2nccnc2c(=O)n1Cc1ccccc1,-10.0,-0.1,-0.6,1.6,.,.
CCc1ccccc1NC(=O)c1ccc(F)c(S(=O)(=O)N2CCCCC2C)c1 (stereo not drawn),6.9,0.1,-8.1,6.7*,-0.6,-15.0
CCC1CN(CCNC(=O)Cn2ncc3ccccc32)Cc2cc(OC)ccc2O1 (stereo not drawn),-1.1,0.6,-1.1,8.2*,1.2,11.6
O=C(c1ccc2c(c1)N(Cc1ccccc1)C(=O)CS2)N1CCOCC1,-0.2,0.0,11.4,0.1,.,.
Cc1cc(C(=O)N2CCN(Cc3ccccc3)CC2)n[nH]1,-5.1,0.0,12.4,0.8,.,.
O=C(CN1CCN(S(=O)(=O)c2ccc(Br)cc2)CC1)Nc1ccc(Cl)c(C(F)(F)F)c1,-5.0,0.0,10.8,5.8*,-1.2,-6.2
CCOc1ccc2nc(SCCC(=O)Nc3ccccc3Br)sc2c1,1.7,0.1,6.9,1.8,.,.
O=C1C=CC(=O)N1c1cc([N+](=O)[O-])ccc1F,8.7,-0.1,1.5,0.0,.,.
COc1ccc(-n2nc(C(=O)NCC(=O)N3CCCC3)c3ccccc3c2=O)c(OC)c1,17.2,0.2,-2.3,-1.0,.,.
O=C1c2cccnc2C(=O)N1Cc1ccc(S(=O)(=O)N2CCCc3ccccc32)cc1,6.2,-0.1,2.3,5.9*,0.3,-3.0
Cc1c(Cl)cccc1NC(=O)c1ccc(N2C(=O)c3ccccc3C2=O)cc1,-6.0,0.0,-8.1,7.0*,1.0,3.2
CC(=O)c1ccc(NC(=S)NCC2CCCO2)cc1 (stereo not drawn),-9.5,-0.1,-28.0,5.4*,-0.4,4.6
COc1ccc(C(=O)c2sc3nc(C)cc(C)c3c2N)c(OC)c1,1.7,1.5,-4.8,7.0*,-0.1,8.5
Cc1ccc(N2CC(NC(=O)NCc3ccco3)CC2=O)cc1C (stereo not drawn),0.8,0.5,6.4,5.8*,1.0,-0.6
O=C(N/N=C/c1ccc(OC(F)F)cc1)C1CC1,12.7,0.4,-3.1,-0.7,.,.
CC1C(=O)N(Cc2ccc(Cl)cc2Cl)C(=O)CS1=O (stereo not drawn),-2.8,0.1,1.6,6.6*,0.1,-2.5
COc1ccccc1CNC(=O)CCc1cn(C)c2ccccc12,-1.6,0.0,-4.0,5.9*,-0.4,0.4
O=C(NCc1ccccc1Cl)c1nnc(-c2ccccc2)o1,6.0,0.0,-13.6,5.0*,0.4,-4.5
COc1ccc(-c2cc(C3CC3)[nH]c(=S)c2C#N)cc1,8.0,0.2,4.8,-2.0,.,.
CNC(=S)N1CCC(C(=O)NC(c2ccc(OC)cc2)c2ccccn2)CC1 (stereo not drawn),1.1,0.1,0.9,0.1,.,.
COc1ccc(/C=C(/C#N)C(=O)Nc2ccccc2C)cc1,10.6,0.1,-10.3,-0.1,.,.
CCCC1=NN(S(=O)(=O)c2ccc(C)cc2)C(O)(C(F)(F)F)C1 (stereo not drawn),14.1,0.0,-2.7,5.5*,0.1,-2.3
Cc1ccccc1OCCCC(=O)Nc1nnc(C(C)C)s1,-13.7,0.1,6.5,1.5,.,.
C=C1C(C2(C)C=CC(=O)C(C)(C)C2CC(=O)OC)CC[C@@]2(C)[C@H](c3ccoc3)OC(=O)C3OC132 (stereo partly drawn),-0.5,-0.1,19.3,4.3,.,.
COc1cccc(C(=O)N[C@H]2C[C@H]3C(=O)N[C@@H](CCCCN)C(=O)N3C2)c1,10.9,0.0,2.0,5.8*,0.2,11.4
